Our source for the Potency, cell number change and lipid storage change, negative = inhibition values is PubChem BioAssay AID2685 (National Center for Advancing Translational Sciences (NCATS), 2010).

The whole screen tested about 320,000 compounds, of which about 2,100 (0.66%) were called active. Another 53% or so got no clear call; they are omitted. The call rests on the fitted dose curve; in most records, active means well fitted inhibition curve with a large enough effect in the signal ratio, with a control signal flat (not every such curve was filed as active); inconclusive means small, poorly fitted or top-dose-only effect, or effect the other way, or a change in a side signal; inactive means flat fitted curve, though single readings scatter; the % refers to the signal ratio. The list comes from a sample in which actives are over-represented; it also holds similar structures and randomly drawn compounds.
Potency means the concentration at half of the fitted maximal effect.

The test can be described thus: qHTS Assay for Lipid Storage Modulators in Drosophila S3 Cells.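 On cell number change: cells counted by Cell Tracker Red CMTPX staining in the red channel.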 On lipid storage change, negative = inhibition: on the % scale 0 is the no-effect control and ±100 the full control effect. As to conditions: BODIPY lipid droplet fluorescence, 18-24 h, cells fed with added oleic acid; cell number change: measured here: cell count max response; series mostly up to 46.1 µM. Put shortly: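 Drosophila S3 cells got compounds at several concentrations plus oleic acid (400 uM solution). Laser-scanning cytometry with 488 nm excitation read lipid droplets at 500-530 nm and cells at 575-640 nm. Percent activity was relative to 20 uM Triacsin C.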
As to `COCCN(C(=O)CNC(=O)c1cccs1)C(C(=O)NC1CCCCC1)c1ccco1` (centres undefined), the Potency result was “inactive” and the cell number change was determined as -12.2%. As for `C/C(CC(O)c1ccc2ccccc2n1)=N/O` (centres undefined), the Potency is 10.3 µM (active) and the cell number change was 3.68%. The corresponding values for `COc1ccc(/C=C2\SC(=S)N(CCC(=O)Nc3cccc(O)c3)C2=O)cc1OC` are “inactive” and -7.94%.

In the case of `Cc1cc2c3c(ccc(C)c3n1)N=CN2c1ccccc1`, the Potency entry was “inactive”. With `COCCCNC(=O)/C=C1\Sc2ccccc2N(Cc2ccccc2F)C1=O`, the Potency result is “inactive” and the cell number change is 12.6%.

For the compound `O=C(COc1ccccc1Br)N1CCNC1=O`, the Potency entry was “inactive” and the cell number change was -13%. The matching figures for `O=S(=O)(Nc1cccc(-n2cnnn2)c1)c1ccccc1C(F)(F)F`: “inactive” and -11%. In the case of `COC(=O)c1sc(N)c(C(=O)OC)c1COC(=O)C12CC3CC(CC(O)(C3)C1)C2`, the Potency entry is “inactive” and the cell number change was -15.1%. For the compound `Cc1ccc(Nc2nc(N)nc(CN3CCN(C)CC3)n2)cc1`, the Potency was 25.9 µM (active) and the cell number change came out at -12%. The matching figures for `COc1ccc(Cl)cc1C(=O)Nc1ccccc1N1CCCCC1`: “inactive” and 5.02%.

On to `Cc1ccc(C(=O)C2=C(O)C(=O)N(Cc3cccnc3)C2c2ccc(Cl)cc2)o1` (centres undefined), for which the Potency entry was “inactive” and the cell number change was 10.8%. Turning to `COCCNc1nc(-c2ccccc2)nc2ccccc12`, the Potency entry is “inactive” and the cell number change is -1.08%. In the case of `CC(C)(C)c1ccc(/C=C(\C#N)C(=O)Nc2ccccn2)cc1`, the Potency entry is “inactive” and the cell number change was 9.55%. The matching figures for `O=C(Nc1cccc(NC(=O)c2ccc(Br)o2)c1)c1ccccc1`: “inactive” and -12.9%.

For the compound `CC(C)CNS(=O)(=O)c1ccc(OCC(=O)Nc2ccc3c(c2)OCCO3)cc1`, the Potency entry is “inactive”. For the compound `Cc1ccccc1NC(=O)CN1CCN(C(=O)c2ccco2)CC1`, the Potency entry was “inactive” and the cell number change was found to be 25%. In the case of `CC(=O)Nc1ccc(-c2csc(NC(=O)C3=COCCO3)n2)cc1`, the lipid storage change, negative = inhibition was -16.5% [at 0.0737 µM] (inactive). Turning to `O=C(CNc1cccc2ccccc12)N/N=C/c1ccc([N+](=O)[O-])o1`, the Potency is 16.4 µM (active) and the cell number change is -25.8%. As to `Cc1ccccc1OCC(=O)Nc1c2c(nn1C(C)(C)C)CS(=O)(=O)C2`, the Potency entry was “inactive” and the cell number change was -4.53%. The corresponding values for `O=C(Nc1ccc2ccccc2c1)c1ccc2[nH]c(=O)c(=O)[nH]c2c1` are “inactive” and -10.4%. The matching figures for `O=C(COC(=O)c1ccc(Br)c(S(=O)(=O)N2CCOCC2)c1)NCC1CCCO1` (centres undefined): 0.58 µM (active) and -0.879%.

For `COc1nn(CC(=O)N2N=C(C)CC2(O)C(F)(F)F)cc1[N+](=O)[O-]` (centres undefined), the Potency entry is “inactive” and the cell number change was 11.8%. As for `CN1C/C(=C/c2ccncc2)C(=O)/C(=C/c2ccncc2)C1`, the Potency entry was “inactive” and the cell number change was 15.3%. As to `CN(Cc1ccco1)c1ncnc2ccc(-c3ccc4c(c3)OCCO4)cc12`, the Potency entry is “inactive”. With `Cc1ccc(CCNC(=O)C2CCCN(S(=O)(=O)N3CC(C)CC(C)C3)C2)cc1` (centres undefined), the Potency entry was “inactive” and the cell number change was found to be -24.2%. The corresponding values for `O=C(NCc1ccccn1)Nc1cc(Cl)cc(Cl)c1` are “inactive” and 7.72%. In the case of `O=C(Cn1c2ccccc2c2nc3n(c(=O)c21)CCS3)N1CCCC1`, the Potency result is “inactive” and the cell number change was determined as -22.8%.

`O=C(CN1C(=O)NC2(CCCC2)C1=O)N1CCN(Cc2ccccc2)CC1`: the Potency result is “inactive” and the cell number change turned out to be 0.232%. As to `O=C(CCN1C(=O)[C@@H]2Cc3ccccc3CN2C1=O)N[C@H](C(=O)O)c1ccccc1`, the Potency result is “inactive” and the cell number change was 8.94%. The matching figures for `COC(=O)c1sc(=S)n(-c2cccc(Cl)c2)c1N`: “inactive” and -15.4%. On to `CCN1CCN(Cc2c(C(=O)N/N=C(\C)c3ccc(Cl)c(Cl)c3)nnn2-c2nonc2N)CC1`, for which the Potency entry is “inactive” and the cell number change was -0.855%. With `c1ccc(Cc2cc[n+](Cc3ccccn3)cc2)cc1`, the Potency entry is “inactive” and the cell number change came out at 3.79%. As to `O=[N+]([O-])c1ccc(S(=O)(=O)CC2CSc3nc4ccccc4n32)cc1` (centres undefined), the Potency is 32.6 µM (active) and the cell number change came to -0.884%. For the compound `CC(C)N(Cc1nc(-c2ccccc2)no1)C(=O)C(C)(C)C`, the Potency entry is “inactive”. For `COc1ccc(-n2nnc3c(=O)n(CC(=O)N4CCCCC4)cnc32)cc1`, the Potency entry is “inactive”. Still for that read-out and setting: then `COc1ccc(COC(=O)c2sc3nc4n(c(=O)c3c2C)CCC4)cc1`, with “inactive”.

On to `CCN(CC)CC(=O)Nc1ccc(-c2nc3cc(NC(=O)CN(CC)CC)ccc3o2)cc1`, for which the Potency result is “inactive” and the cell number change is 0.429%.

Take `O=C(NCc1n[nH]c(=S)n1-c1ccccc1)c1ccc(S(=O)(=O)N2CCCCC2)cc1`: the Potency result is “inactive”. As for `COc1ccc2[nH]c(C)c(CN3CCCCC3)c(=O)c2c1`, the Potency result was “inactive” and the cell number change is -15.2%. Turning to `CCCCn1c(=O)[nH]c(=O)c2c1nc(-c1ccc(-c3ccc(F)cc3)o1)n2C`, the Potency result is “inactive” and the cell number change was 10.6%. The matching figures for `CC(=O)C1=NN(c2ccc(Cl)cc2)C(c2ccc3c(c2)OCO3)N(C(C)=O)N1C` (centres undefined): “inactive” and 4.72%. The matching figures for `CC(=O)OCC(=O)[C@@]1(O)CC[C@H]2[C@@H]3CCC4=CC(=O)CC[C@]4(C)[C@H]3C(=O)C[C@@]21C`: “inactive” and 11.1%. The matching figures for `CCOC(=O)C(NC(C)=O)(Nc1cccc(F)c1)C(F)(F)F` (centres undefined): 4.11 µM (active) and -1.43%. Consider `COc1ccc(C(=O)COC(=O)CNC(=O)c2ccc(OC)cc2)cc1`, for which the Potency entry is “inactive”. With `CC1(C(=O)NC2CCCCCC2)CCC(=O)N1Cc1ccc2c(c1)OCO2` (centres undefined), the Potency result was “inactive” and the cell number change was -18.4%. For `Cc1ccc(NC(=O)CCC(=O)n2nc(C)cc2C)c(C)c1`, the Potency was 18.4 µM (active).

Consider `Cc1cnc(C(=O)OCC(=O)c2ccc(F)c(F)c2)cn1`, for which the Potency result is “inactive” and the cell number change turned out to be 6.94%. As for `Nc1nc(SCC(=O)Nc2cccnc2Cl)n[nH]1`, the Potency entry is “inactive”. As for `O=C(CCSc1nc(-c2ccc3c(c2)OCO3)cc(C(F)(F)F)n1)NCc1ccccc1`, the Potency entry was “inactive” and the cell number change is -16.9%. As for `Cc1[nH]c(C)c(S(=O)(=O)NCCc2ccccc2)c1C(=O)N1CCCCC1`, the Potency was 11.6 µM (active) and the cell number change is -13.9%. In the case of `COCCOC(=O)c1c(NC(=O)CNc2ccc(C)c(F)c2)sc(C(N)=O)c1C`, the Potency result was “inactive” and the cell number change is 3.82%.

Consider `CN(C)S(=O)(=O)Nc1ccc(Br)cc1F`, for which the Potency is 23.1 µM (active) and the cell number change is -21.1%. As to `CC(C)c1nc2sc3c(=O)[nH]c(=S)[nH]c3c2c2c1CCC2`, the Potency was 20.6 µM (active) and the cell number change is 5.1%. With `CCc1ccc(N2CC(C(=O)NC3CCCCC3C)CC2=O)cc1` (centres undefined), the Potency result is “inactive” and the cell number change turned out to be -4.76%. The matching figures for `CC1=C(C(=O)N(C)C)C(c2ccc(Cl)c(Cl)c2)NC(=O)N1` (centres undefined): 3.66 µM (active) and -24.5%. Turning to `CCN(CC)c1nc(-c2ccc(Cl)cc2)cc(C(F)(F)F)c1C#N`, the Potency entry is “inactive” and the cell number change is -4.2%.

For the compound `CS(=O)(=O)c1cccc(C(=O)NCc2ccccc2)c1`, the Potency entry was “inactive”. On to `Cc1nc2c(sc3nc(N4CCOCC4)c4c(c32)CC(C)(C)OC4)c(-c2ccccc2)c1C(=O)O`, for which the Potency entry was “inactive” and the cell number change was found to be 21%.
